Assay results from PubChem BioAssay (EPA / NIEHS).
Inconclusive results are not listed. Activity calls are given as the source filed them. How the source made its calls, unless noted: active means hit-call score of the fitted dose curve at least 0.9, where 1 is the maximum; inactive means score below 0.9.

Tests used:
[1] = target: Retinoic acid receptor RXR-alpha (Homo sapiens) (UniProt P19793); experiment: ATG_RXRa_TRANS: Attagene TRANS-FACTORIAL HepG2 Assay for human Retinoid X Receptor alpha (RXRa) (AID 2283012; active means hit-call score of the fitted dose curve at least 0.9, where 1 is the maximum)
Summary of the method: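 Cells (HepG2) carried transiently transfected GAL4-responsive reporter units. Following a 24 h chemical incubation, reporter mRNA induction was read via RT-PCR fragment analysis; DMSO served as negative control and baseline.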

[2] = read-out: E-selectin (Homo sapiens) (UniProt P16581); experiment: BSK_3C_Eselectin: BioMAP Diversity Plus: 3C Assay for Eselectin Biomarker Activity (AID 2283015); details: primary human endothelial cells (HUVEC); actives raise or lower the signal;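 on outcome: cell surface E-selectin protein quantified by ELISA 24 h after dosing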
Summary of the method: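 Primary human umbilical vein endothelial cells (3C system) were dosed with chemical and cell-surface E-selectin measured by ELISA 24 h later. Bidirectional curve fitting used DMSO as negative control and baseline.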

[3] = read-out: Interleukin-1 alpha (IL1a), IL1A (gene 3552); experiment: BSK_BE3C_IL1a: BioMAP Diversity Plus: BE3C Assay for Interleukin-1 alpha (IL1a) Biomarker Activity (AID 2283016); details: primary human bronchial epithelial cells; actives raise or lower the signal
Summary of the method: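 Cultures of primary human bronchial epithelial cells receive test chemical. After 24 h, IL-1a is quantified by ELISA, while parallel wells are fixed in TCA and SRB-stained for total protein. Changes in either direction are fitted relative to DMSO.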

[4] = read-out: Monocyte Chemoattractant Protein-1 (MCP1), CCL2 (gene 6347); experiment: BSK_3C_MCP1: BioMAP Diversity Plus: 3C Assay for Monocyte Chemoattractant Protein-1 (MCP1) Biomarker Activity (AID 2283017); details: primary human endothelial cells (HUVEC); actives raise or lower the signal
Summary of the method: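 Primary human umbilical vein endothelial cells (3C system) were exposed to test chemical for 24 h, after which MCP-1 was quantified by ELISA. Activity was fitted bidirectionally against DMSO as negative control and baseline.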

[5] = read-out: Monocyte Chemoattractant Protein-1 (MCP1), CCL2 (gene 6347); experiment: BSK_4H_MCP1: BioMAP Diversity Plus: 4H Assay for Monocyte Chemoattractant Protein-1 (MCP1) Biomarker Activity (AID 2283018); details: primary human endothelial cells (HUVEC); actives raise or lower the signal
Summary of the method: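 Readout: MCP-1 ELISA on compound-treated HUVEC, sampled 24 h post-dosing. Baseline and negative control DMSO; bidirectional fit. Overt toxicity checked alongside by sulforhodamine B protein staining at time of biomarker measurement.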

[6] = read-out: Human Leukocyte Antigen - DR isotype (HLADR), HLA-DRA (gene 3122); experiment: BSK_3C_HLADR: BioMAP Diversity Plus: 3C Assay for Human Leukocyte Antigen - DR isotype (HLADR) Biomarker Activity (AID 2283019); details: primary human endothelial cells (HUVEC); actives raise or lower the signal;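 on outcome: ELISA of cell-surface HLA-DR on HUVEC 24 h after dosing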
Summary of the method: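 Primary human umbilical vein endothelial cells (3C system) were dosed with compound and cell-surface HLA-DR was quantified by ELISA at 24 h. Activity was fitted bidirectionally against DMSO as negative control and baseline.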

[7] = read-out: Interleukin-8 (IL8), CXCL8 (gene 3576); experiment: BSK_3C_IL8: BioMAP Diversity Plus: 3C Assay for Interleukin-8 (IL8) Biomarker Activity (AID 2283020); details: primary human endothelial cells (HUVEC); actives raise or lower the signal
Summary of the method: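 Human vascular endothelial cells (umbilical vein) in the 3C system; IL-8 level detected by ELISA at 24 h post-dose, with DMSO as baseline.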

[8] = read-out: Monokine induced gamma interferon (MIG), CXCL9 (gene 4283); experiment: BSK_3C_MIG: BioMAP Diversity Plus: 3C Assay for Monokine induced gamma interferon (MIG) Biomarker Activity (AID 2283021); details: primary human endothelial cells (HUVEC); actives raise or lower the signal;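 on AC50: MIG protein level measured by immunoassay in the treated endothelial cultures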
Summary of the method: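 After 24 h of treatment, human umbilical vein endothelial cultures (3C system) had their MIG biomarker level determined by ELISA, with DMSO serving as negative control.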

[9] = BSK_3C_SRB: Viability Assessment in the BioMAP Diversity Plus: 3C Assay (AID 2283023); details: primary human endothelial cells (HUVEC);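 further: fitted both ways against DMSO so a hit may be signal rise or drop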
Summary of the method: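 Primary human umbilical vein endothelial cells in the 3C system were read 24 h after compound dosing. Total protein was stained with 0.1% sulforhodamine B after 10% TCA fixation and read at 560 nm, with bidirectional fitting against DMSO as baseline.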

[10] = read-out: Matrix Metallopeptidase 1 (MMP1), MMP1 (gene 4312); experiment: BSK_BE3C_MMP1: BioMAP Diversity Plus: BE3C Assay for Matrix Metallopeptidase 1 (MMP1) Biomarker Activity (AID 2283024); details: primary human bronchial epithelial cells; actives raise or lower the signal
Summary of the method: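 Dose cells, wait 24 h, run MMP1 ELISA; cells are human bronchial epithelial primaries. Both increases and decreases relative to DMSO counted.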

[11] = BSK_3C_Vis: BioMAP Diversity Plus: 3C Assay for Morphology Visualization (AID 2283025); details: primary human endothelial cells (HUVEC);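 further: fitted both ways so gain or loss versus DMSO counts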;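 on AC50: light microscopy image of cell morphology used as background control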
Summary of the method: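 Endothelial cells from human umbilical vein were treated with test chemicals for 24 h and inspected by light microscopy for changes in cell conformation.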

[12] = read-out: Pselectin, SELP (gene 6403); experiment: BSK_4H_Pselectin: BioMAP Diversity Plus: 4H Assay for Pselectin Biomarker Activity (AID 2283026); details: primary human endothelial cells (HUVEC); actives raise or lower the signal
Summary of the method: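 Human vascular endothelium from umbilical vein; P-selectin measured by ELISA at 24 h post-dose, with cytotoxicity checked by sulforhodamine B total-protein staining in parallel cultures (0.1% SRB after 10% TCA fixation, read at 560 nm).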

[13] = read-out: Thrombomodulin, THBD (gene 7056); experiment: BSK_3C_Thrombomodulin: BioMAP Diversity Plus: 3C Assay for Thrombomodulin Biomarker Activity (AID 2283029); details: primary human endothelial cells (HUVEC); actives raise or lower the signal
Summary of the method: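 Thrombomodulin ELISA, human primary HUVEC, 24 h post-dose; data fitted in both directions relative to DMSO.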

[14] = read-out: Urokinase-type plasminogen activator receptor (uPAR), PLAUR (gene 5329); experiment: BSK_4H_uPAR: BioMAP Diversity Plus: 4H Assay for Urokinase-type plasminogen activator receptor (uPAR) Biomarker Activity (AID 2283030); details: primary human endothelial cells (HUVEC); actives raise or lower the signal
Summary of the method: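 Primary human umbilical vein endothelial cells were exposed to chemical for 24 h before cell-surface uPAR was quantified by ELISA. Activity was fitted bidirectionally against the DMSO negative control baseline.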

[15] = read-out: Vascular endothelial growth factor receptor 2 (Homo sapiens) (UniProt P35968); experiment: BSK_4H_VEGFRII: BioMAP Diversity Plus: 4H Assay for Vascular endothelial growth factor receptor 2 (VEGFR2) Biomarker Activity (AID 2283031); details: primary human endothelial cells (HUVEC); actives raise or lower the signal
Summary of the method: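 Primary human umbilical vein endothelial cells in the BioMAP 4H system were dosed with test chemical, and 24 h later VEGFRII was measured by ELISA. Activity was fitted bidirectionally against DMSO as negative control and baseline.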

[16] = target: human Retinoid X Receptor beta (RXRb), RXRB (gene 6257) (UniProt P28702); experiment: ATG_RXRb_TRANS: Attagene TRANS-FACTORIAL HepG2 Assay for human Retinoid X Receptor beta (RXRb) (AID 2283013; active means hit-call score of the fitted dose curve at least 0.9, where 1 is the maximum)
Summary of the method: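 Multiplexed TRANS reporter assay in HepG2; 24 h dosing; reporter mRNA by RT-PCR/CE fluorescence; gain-of-signal relative to DMSO.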

[17] = target: human Thyroid Receptor alpha (THRa1), THRA (gene 7067) (UniProt P10827); experiment: ATG_THRa1_TRANS: Attagene TRANS-FACTORIAL HepG2 Assay for human Thyroid Receptor alpha (THRa1) (AID 2283014; active means hit-call score of the fitted dose curve at least 0.9, where 1 is the maximum)
Summary of the method: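 HepG2 cells transiently transfected with multiplexed GAL4-UAS reporter units for exogenous chimeric THRa1-Gal4; reporter mRNA measured 24 h after dosing by RT-PCR, 6-FAM labelling, HpaI digestion and capillary electrophoresis. Gain-of-signal fitted versus DMSO baseline.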

[18] = target: human Vitamin D Receptor (VDR), VDR (gene 7421) (UniProt P11473); experiment: ATG_VDR_TRANS: Attagene TRANS-FACTORIAL HepG2 Assay for human Vitamin D Receptor (VDR) (AID 2283022; active means hit-call score of the fitted dose curve at least 0.9, where 1 is the maximum)
Summary of the method: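 HepG2 cells were transiently transfected with multiple GAL4-UAS reporter units, so signal reflects exogenous chimeric receptor-Gal4 activity. After 24 h compound exposure, reporter mRNA was measured by RT-PCR, fluorescent labelling and capillary electrophoresis, fitted for gain of signal versus DMSO.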

[19] = BSK_4H_SRB: Viability Assessment in the BioMAP Diversity Plus: 4H Assay (AID 2283027); details: primary human endothelial cells (HUVEC);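 further: cells exposed to compound for 24 h before staining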;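 on AC50: curves fitted both ways versus DMSO so AC50 may be loss or gain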
Summary of the method: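 Human umbilical vein endothelial cells, 24 h after chemical dosing; total protein measured by 0.1% sulforhodamine B staining after 10% TCA fixation, read at 560 nm. Bidirectional fitting against DMSO.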

[20] = BSK_BE3C_SRB: Viability Assessment in the BioMAP Diversity Plus: BE3C Assay (AID 2283028); details: primary human bronchial epithelial cells
Summary of the method: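 Human primary bronchial epithelial cells were exposed to test chemicals for 24 h. Total protein in parallel cultures was then measured by staining with 0.1% sulforhodamine B after 10% TCA fixation, with absorbance read at 560 nm. Activity was fitted bidirectionally against DMSO.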

human Thyroid Receptor alpha (THRa1), THRA (gene 7067), sequence (P10827 whole entry, looked up, the tested form may be a part): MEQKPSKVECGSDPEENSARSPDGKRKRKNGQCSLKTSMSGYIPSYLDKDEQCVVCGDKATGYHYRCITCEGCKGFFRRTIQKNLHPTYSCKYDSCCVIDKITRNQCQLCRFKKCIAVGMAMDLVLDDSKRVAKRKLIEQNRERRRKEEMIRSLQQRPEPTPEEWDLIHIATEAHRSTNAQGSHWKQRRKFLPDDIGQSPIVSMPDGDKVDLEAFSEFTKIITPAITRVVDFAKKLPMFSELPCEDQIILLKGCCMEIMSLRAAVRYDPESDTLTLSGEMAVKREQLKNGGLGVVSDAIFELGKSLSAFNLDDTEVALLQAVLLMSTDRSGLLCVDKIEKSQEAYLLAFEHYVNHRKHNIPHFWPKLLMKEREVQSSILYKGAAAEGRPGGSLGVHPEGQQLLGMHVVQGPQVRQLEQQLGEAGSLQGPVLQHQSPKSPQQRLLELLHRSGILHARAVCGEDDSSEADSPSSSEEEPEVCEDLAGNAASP
human Vitamin D Receptor (VDR), VDR (gene 7421), sequence (P11473 whole entry, looked up, the tested form may be a part): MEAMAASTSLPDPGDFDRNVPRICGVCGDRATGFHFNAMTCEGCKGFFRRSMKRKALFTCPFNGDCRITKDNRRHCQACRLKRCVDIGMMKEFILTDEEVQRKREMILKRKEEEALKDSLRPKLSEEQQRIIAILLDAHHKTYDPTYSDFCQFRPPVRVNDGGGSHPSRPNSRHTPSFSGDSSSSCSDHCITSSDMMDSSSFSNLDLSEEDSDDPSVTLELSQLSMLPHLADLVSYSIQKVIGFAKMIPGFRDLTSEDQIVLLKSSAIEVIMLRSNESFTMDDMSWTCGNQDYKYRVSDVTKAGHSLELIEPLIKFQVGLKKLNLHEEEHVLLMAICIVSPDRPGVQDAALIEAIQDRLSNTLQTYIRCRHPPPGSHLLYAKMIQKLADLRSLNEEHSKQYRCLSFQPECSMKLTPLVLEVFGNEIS
E-selectin (Homo sapiens), sequence (P16581 whole entry, looked up): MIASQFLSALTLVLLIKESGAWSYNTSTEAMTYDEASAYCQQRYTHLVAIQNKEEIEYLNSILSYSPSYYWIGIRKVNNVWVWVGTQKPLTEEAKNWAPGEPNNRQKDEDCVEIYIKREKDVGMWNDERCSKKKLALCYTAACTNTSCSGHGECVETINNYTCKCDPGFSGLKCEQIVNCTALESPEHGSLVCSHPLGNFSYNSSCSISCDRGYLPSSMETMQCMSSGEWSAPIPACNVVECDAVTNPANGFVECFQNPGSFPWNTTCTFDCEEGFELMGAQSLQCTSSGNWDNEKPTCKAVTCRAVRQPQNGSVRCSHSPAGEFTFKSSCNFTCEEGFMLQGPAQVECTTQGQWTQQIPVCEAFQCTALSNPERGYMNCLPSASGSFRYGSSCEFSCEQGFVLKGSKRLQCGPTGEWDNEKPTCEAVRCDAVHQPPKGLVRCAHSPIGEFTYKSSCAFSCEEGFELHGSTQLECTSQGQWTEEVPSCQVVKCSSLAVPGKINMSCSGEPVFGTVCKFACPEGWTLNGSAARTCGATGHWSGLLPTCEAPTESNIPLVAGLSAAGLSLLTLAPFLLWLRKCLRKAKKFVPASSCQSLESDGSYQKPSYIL
human Retinoid X Receptor beta (RXRb), RXRB (gene 6257), sequence (P28702 whole entry, looked up): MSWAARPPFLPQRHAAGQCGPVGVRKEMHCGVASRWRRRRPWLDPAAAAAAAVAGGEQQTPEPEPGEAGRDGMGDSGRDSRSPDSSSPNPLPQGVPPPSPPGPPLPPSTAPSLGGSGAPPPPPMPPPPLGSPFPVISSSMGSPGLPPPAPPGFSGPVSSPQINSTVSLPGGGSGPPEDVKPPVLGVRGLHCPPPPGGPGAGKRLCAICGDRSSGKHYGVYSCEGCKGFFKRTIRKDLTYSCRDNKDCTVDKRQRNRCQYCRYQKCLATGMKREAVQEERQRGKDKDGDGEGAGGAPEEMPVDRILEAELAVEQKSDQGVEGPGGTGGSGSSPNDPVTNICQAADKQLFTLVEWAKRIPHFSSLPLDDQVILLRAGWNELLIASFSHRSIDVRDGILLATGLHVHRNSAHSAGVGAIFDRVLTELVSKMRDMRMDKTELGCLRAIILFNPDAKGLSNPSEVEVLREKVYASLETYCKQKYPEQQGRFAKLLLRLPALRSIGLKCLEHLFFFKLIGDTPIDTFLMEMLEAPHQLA
Retinoic acid receptor RXR-alpha (Homo sapiens), sequence (P19793 whole entry, looked up, the tested form may be a part): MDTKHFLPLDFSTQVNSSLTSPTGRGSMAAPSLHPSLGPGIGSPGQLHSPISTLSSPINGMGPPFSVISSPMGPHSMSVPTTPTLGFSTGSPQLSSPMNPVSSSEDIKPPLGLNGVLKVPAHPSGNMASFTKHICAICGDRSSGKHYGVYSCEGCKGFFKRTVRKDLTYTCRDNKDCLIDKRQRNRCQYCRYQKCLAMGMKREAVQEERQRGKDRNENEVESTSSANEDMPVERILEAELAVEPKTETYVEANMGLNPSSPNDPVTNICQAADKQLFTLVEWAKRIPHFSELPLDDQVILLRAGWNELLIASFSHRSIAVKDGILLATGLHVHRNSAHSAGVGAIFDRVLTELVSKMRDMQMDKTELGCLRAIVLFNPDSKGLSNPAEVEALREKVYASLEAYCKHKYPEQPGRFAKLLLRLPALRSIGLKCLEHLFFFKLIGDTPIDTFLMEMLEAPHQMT

In the case of `CCOC(=O)CC(O)(CC(=O)OCC)C(=O)OCC`, the outcome [1] is reported as “inactive”, the outcome [2] is reported as “inactive” and the outcome [3] is reported as “inactive”. The outcome [4] was “inactive”, the outcome [5] was “inactive” and the outcome [6] was “inactive”. The outcome [7] was “inactive”, the outcome [8] was “inactive” and the outcome [9] was “inactive”. For the same compound, the outcome [10] was “inactive”, the outcome [11] was “inactive” and the outcome [12] was “inactive”. The outcome [13] was “inactive”, the outcome [14] was “inactive” and the outcome [15] was “inactive”.

With `CCCOC(=O)c1ccc(O)cc1` the outcome [16] was “inactive”, the outcome [17] was “inactive” and the outcome [2] was “inactive”. For the same compound, the outcome [3] was “inactive”, the outcome [4] was “inactive” and the outcome [5] was “inactive”. The outcome [6] was “inactive”, the outcome [7] was “inactive” and the outcome [8] was “inactive”. The outcome [18] was “inactive”, the outcome [9] was “inactive” and the outcome [10] was “inactive”. For the same compound, the outcome [11] was “inactive”, the outcome [12] was “inactive” and the outcome [19] was “inactive”. For the same compound, the outcome [13] was “inactive”, the outcome [14] was “inactive” and the outcome [15] was “inactive”.

In the case of `O=C(OCCOCCOC(=O)c1ccccc1)c1ccccc1`, the outcome [17] is reported as “inactive”, the outcome [2] is reported as “inactive” and the outcome [3] is reported as “inactive”. For the same compound, the outcome [4] was “inactive”, the outcome [5] was “inactive” and the outcome [6] was “inactive”. The outcome [7] was “inactive”, the outcome [8] was “inactive” and the outcome [9] was “inactive”. For the same compound, the outcome [10] was “inactive”, the outcome [11] was “inactive” and the outcome [12] was “inactive”. For the same compound, the outcome [20] was “inactive”, the outcome [13] was “inactive” and the outcome [14] was “inactive”. For the same compound, the outcome [15] was “inactive”.

In the case of `CC(C)CCCCCCOC(=O)CCCCC(=O)OCCCCCCC(C)C`, the AC50 [16] is reported as 52.9 µM (active), the outcome [17] is reported as “inactive” and the outcome [2] is reported as “inactive”. For the same compound, the outcome [4] was “inactive”, the outcome [5] was “inactive” and the outcome [6] was “inactive”. For the same compound, the outcome [7] was “inactive”, the outcome [8] was “inactive” and the outcome [9] was “inactive”. The outcome [10] was “inactive”, the outcome [11] was “inactive” and the outcome [12] was “inactive”. For the same compound, the outcome [20] was “inactive”, the outcome [13] was “inactive” and the outcome [14] was “inactive”. For the same compound, the outcome [15] was “inactive”.

With `CC[C@H](C)[C@@H](C(=O)O)n1sc2ccccc2c1=O` the outcome [16] was “inactive”, the outcome [17] was “inactive” and the outcome [2] was “inactive”. The outcome [3] was “inactive”, the outcome [4] was “inactive” and the outcome [5] was “inactive”. The outcome [6] was “inactive”, the outcome [7] was “inactive” and the outcome [8] was “inactive”. The outcome [18] was “inactive”, the outcome [9] was “inactive” and the outcome [10] was “inactive”. For the same compound, the outcome [11] was “inactive”, the outcome [12] was “inactive” and the outcome [19] was “inactive”. For the same compound, the outcome [13] was “inactive”, the outcome [14] was “inactive” and the outcome [15] was “inactive”.

With `COc1ccc([N+](=O)[O-])cc1N` the outcome [1] was “inactive”, the outcome [17] was “inactive” and the outcome [2] was “inactive”. The outcome [3] was “inactive”, the outcome [4] was “inactive” and the outcome [5] was “inactive”. For the same compound, the outcome [6] was “inactive”, the outcome [7] was “inactive” and the outcome [8] was “inactive”. The outcome [9] was “inactive”, the outcome [10] was “inactive” and the outcome [11] was “inactive”. The outcome [12] was “inactive”, the outcome [19] was “inactive” and the outcome [13] was “inactive”. The outcome [14] was “inactive” and the outcome [15] was “inactive”.

In the case of `Cc1cc(CCN2CCN(c3nsc4ccccc34)CC2)cc2c1NC(=O)CC2(C)C`, the outcome [1] is reported as “inactive”, the AC50 [2] is reported as 30.9 µM (active) and the AC50 [3] is reported as 30.5 µM (active). For the same compound, the AC50 [4] was 30.7 µM (active), the AC50 [5] was 8.35 µM (active) and the AC50 [6] was 10.9 µM (active). For the same compound, the AC50 [7] was 33.1 µM (active), the AC50 [8] was 35.8 µM (active) and the outcome [18] was “inactive”. The AC50 [9] was 26.5 µM (active), the AC50 [10] was 31.2 µM (active) and the AC50 [11] was 16.3 µM (active). The AC50 [12] was 16.5 µM (active), the AC50 [19] was 20 µM (active) and the AC50 [13] was 4.31 µM (active). For the same compound, the AC50 [14] was 4.39 µM (active) and the outcome [15] was “inactive”.
